Assay outcomes: PubChem, National Center for Advancing Translational Sciences (NCATS)
A selection: hits, their analogues and other compounds. The true share with any hit is near 3.3%.
VACV Venus inh = inhibitors of vaccinia virus (Venus reporter); Vaccinia virus Venus reporter expression, fluorescence; Potency, µM (top dose mostly 36.5 µM), usual class: inhibitors; 330,000 tested, 0.46% active; AID 720580; calls by dose curve; tested in A549 cells; further: nearly all actives have a fitted effect of over 30% in size
VACV mCherry inh = inhibitors of vaccinia virus infection (mCherry reporter signal); Vaccinia virus mCherry reporter infection, fluorescence; AID 720579; Potency, µM (series often up to 36.5 µM), usual class: inhibitors; 310,000 tested, 0.63% active; calls by dose curve; tested in A549 cells; further: nearly all actives have a fitted effect of over 35% in size
HCV inh = HCV inhibition; 340,000 tested, 3.4% active; Potency, µM (series often up to 41.8 µM), most hits filed as inhibitors; Huh7.5.1 HCVcc-Cre infection, luciferase reporter, 44 h; active means well fitted inhibition curve with a large enough effect; inconclusive means small, poorly fitted or top-dose-only effect, or another doubt; inactive means no such curve, though single readings can be large or run the other way
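A cell-based infection assay in which seeded cells (1,000 per well) receive test compound after 4 h, are inoculated with HCVcc-Cre at approximately 0.5 moi, and are incubated 44 h before luminescence detection.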
A number is an active result; n = inactive; u = inconclusive; x = no result shown; [ ] = another dose, or the depositor's remark.

SMILES | VACV Venus inh | VACV mCherry inh | HCV inh
COc1cc2ccccc2cc1C(=O)Nc1ccc(Cc2ccncc2)cc1 | x | x | 10µM
COc1ccc(S(=O)(=O)N2CCCN(S(=O)(=O)c3ccc(OC)c(C)c3)CC2)cc1C | n | n | u
CCOC(=O)c1c(NC(=O)Cc2cccs2)sc(C)c1C | n | n | 35µM
Cc1ccc(C)c(Cn2nnc(C(=O)Nc3ccc4c(c3)OCCO4)c2N)c1 | n | u | u
Cc1ccc(S(=O)(=O)CC(N)=O)cc1 | n | n | n
Cc1nc2cccnc2n1C1CCN(S(=O)(=O)N(C)C)CC1 | n | n | x
CN(C)c1ccc(/C=C/c2cc[n+](C)cc2)cc1 | n | n | 1.78µM
COc1ccc(C2=C(N3CCN(c4cccc(C)c4C)CC3)c3ccccc3C2=O)cc1 | n | n | x
O=C(C[C@H]1C[C@H](C(=O)N2CCOCC2)[C@@]2(CCC3CCCC3)c3[nH]c4cc(-c5ccco5)ccc4c3CCN2C1=O)NCCc1ccccn1 | 10µM | u | n
COCC(C)n1c(SCc2cc(C(=O)OC)c(C)o2)nc2ccccc2c1=O (stereo not given) | n | n | 11.2µM
Cc1ccc(CNC(=O)CSc2c(C(C)C)cnc3c2c(=O)n(C)c(=O)n3C)cc1 | n | n | x
Cc1ccc(-c2nc(N/N=C/c3ccncc3)c3ccccc3n2)cc1 | n | n | n
COc1ccc(O)c(/C=N/NC(=O)c2ccc(CSc3nc(C)cc(C)n3)cc2)c1 | u | 8.9µM | 5.6µM
O=[N+]([O-])c1ccc2c(c1)C=C/C2=C/c1ccccc1 | n | n | x
CC(C)C[C@@H](CN1CCCC1CN1C(=S)NC[C@@H]1Cc1ccc(O)cc1)N1C[C@H](Cc2ccc(O)cc2)N(CC2CCCCC2)C1=S (stereo not given in full) | 10µM | u | u
COc1ccc(OC)c(NC(=O)CN2C(=O)CCc3cc(S(=O)(=O)N4CCCCC4)ccc32)c1 | n | n | x
Cc1ccc(C(C(=O)NC(C)(C)C)N(Cc2ccco2)C(=O)Cn2nnc(-c3cccs3)n2)cc1 (stereo not given) | n | n | u
CCOc1cccc(CNc2ccc(O)cc2)c1OCc1ccc(Cl)cc1Cl | n | x | n
COc1cc([C@@H]2c3cc4c(cc3C(O[C@@H]3O[C@@H]5COC(c6cccs6)O[C@H]5[C@H](O)[C@H]3O)C3COC(=O)[C@@H]32)OCO4)cc(OC)c1O (stereo not given in full) | u | 2µM | x
CC(C)NC(=O)c1cc(C2CCCCN2C(=O)OCCF)on1 (stereo not given) | n | n | x
COc1ccc(CN2CC(=O)N3[C@H]4c5ccc(OC)cc5OC[C@@H]4[C@H](c4ccccc4)[C@]3(C)C2=O)cc1 | n | n | u
COc1ccc(-c2cc(C3CCN(C(=O)OC(C)(C)C)CC3)[nH]n2)cc1 | n | n | n
COc1cc2c(NC3CCN(C)CC3)nc(N3CCCN(C)CC3)nc2cc1OCCCN(C)C | u | n | x
COc1cccc(Cc2nc3cccnc3n2C2CCN(C(=O)c3n[nH]c4c3CCCC4)CC2)c1 | n | n | x
COc1ccccc1NC(=O)C1=C(C)Nc2nc(SCc3cccc(F)c3)nn2C1c1ccc(C(=O)O)cc1 (stereo not given) | n | n | x
SMILES | VACV Venus inh | VACV mCherry inh | HCV inh
O=C1CCCN2N=C(SCC(=O)Nc3cccc(C(F)(F)F)c3)SC2=N1 | n | n | 6.3µM
CC(C)CC(=O)Nc1ccc(C(=O)COC(=O)C2CC(=O)N(Cc3ccccc3)C2)cc1 (stereo not given) | x | x | n
O=S(=O)(c1ccc2ccccc2c1)N1CCCCCC1 | n | n | n
COC(=O)c1ccccc1NC(=O)Cn1c(=O)n(CCCCC(=O)NCc2ccc3c(c2)OCO3)c(=O)c2ccccc21 | n | n | x
COc1ccc(C(=O)Nc2nc3n(n2)C(c2ccc(Cl)cc2)C=C(c2ccccc2)N3)cc1OC (stereo not given) | n | n | x
Cc1cc(C)c(OCC(=O)OCC(=O)N2CCc3ccccc3C2)c(C)c1 | n | n | n
O=C(c1cccs1)N(Cc1nc2sc3c(c2c(=O)[nH]1)CCCC3)C1CCCC1 | n | 12.6µM | u
CCOC(=O)c1ccc(N2C(=O)c3[nH]nc(-c4ccccc4)c3C2c2cccs2)cc1 (stereo not given) | n[7.34 µM] | n[7.34 µM] | x
CCSc1nc2ccccc2n1C(=O)/C=C/c1ccc(OC)c(OC)c1 | u | 28µM | u
O=C1c2ccccc2C(=O)N1c1ccccn1 | n | n | x
Cc1c(CCC(=O)O)c(=O)oc2c(C)c3occ(-c4ccc(Br)cc4)c3cc12 | n | n | n
Cc1ccccc1C(=O)N1CCC(n2nccc2NC(=O)CCOc2ccccc2)CC1 | u | u | n
CN(Cc1ccccc1)C(=O)c1ccc2c(c1)N(Cc1ccc(Cl)cc1)C(=O)c1ccccc1S2=O (stereo not given) | n | u | x
CC(C)(C)C(=O)N1CCN(c2nc3ccc(Cl)cc3s2)CC1 | n | n | n
CN(C)S(=O)(=O)N1CCCC(C(=O)c2ccc(-c3ccccc3)c(F)c2)C1 (stereo not given) | x | x | 22µM
Cc1ccc(NC(=O)c2cc(-c3ccc4c(c3)OCO4)on2)cc1 | n | n | n
O=C(COC(=O)CCC(=O)c1cccs1)NCCc1ccccc1 | n | n | n
CCCCCCCN(C(=O)CCl)c1cccc(C)c1 | n | n | 12.6µM
